Source: PubChem BioAssay (NCI)
Compounds without any hit were thinned out: in the full panel of roughly 83,000, 20% have a hit.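 Growth was measured after 48 h exposure to one concentration of compound in 96-well plates. Values under 10 count as active.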 A number with no mark means an inactive call. Activity calls are given as the source filed them.

How the values were obtained:
Test in all cases: NCI-60 one-dose screen, 48 h (100 = growth as untreated, 0 = no growth, -100 = all killed)
Conditions in all cases: 10 µM unless noted
[1] = tested on: HCT-15 colon
[2] = tested on: HT29 colon
[3] = tested on: SNB-75 CNS
[4] = tested on: SNB-19 CNS
[5] = tested on: U251 CNS
[6] = tested on: PC-3 prostate
[7] = tested on: SK-MEL-5 melanoma
[8] = tested on: UACC-62 melanoma
[9] = tested on: LOX IMVI melanoma
[10] = tested on: SK-MEL-28 melanoma
[11] = tested on: SN12C renal
[12] = tested on: UO-31 renal
[13] = tested on: TK-10 renal
[14] = tested on: ACHN renal
[15] = tested on: CAKI-1 renal
[16] = tested on: A498 renal
[17] = tested on: HL-60(TB) leukemia
[18] = tested on: CCRF-CEM leukemia
[19] = tested on: SK-MEL-2 melanoma
[20] = tested on: EKVX NSCLC

Row | Compound | growth [1] [%] | growth [2] [%] | growth [3] [%] | growth [4] [%] | growth [5] [%] | growth [6] [%] | growth [7] [%] | growth [8] | growth [9] | growth [10] [%] | growth [11] [%] | growth [12] [%] | growth [13] [%] | growth [14] | growth [15] [%] | growth [16] [%] | growth [17] | growth [18] [%] | growth [19] [%] | growth [20] [%]
1 | O=C1c2ccccc2C(=O)N1N1CC1c1ccccc1 (centres undefined) | 101 | 110 | 100 | 104 | 104 | 97.7 | 101 | 105% | 96.6% | 108 | 104 | 91.3 | 107 | 104% | 95.7 | 104 | 102% | 94.7 | – | –
2 | C[N+]1(C)CCCC1c1cccnc1 (centres undefined) | 104 | 102 | 98 | 105 | 94 | 97.6 | 95.4 | 102% | 100% | 114 | 99.8 | 99.7 | 111 | 114% | 98.2 | – | 117% | 97.6 | 112 | –
3 | COc1cc(C=C2C(=O)NC(=O)NC2=O)ccc1O | 103 | 99.2 | 96 | 96.7 | 98.7 | 103 | 109 | 92.7% | 102% | 131 | 96.5 | 94.4 | 127 | 101% | – | 69 | 95.6% | 113 | – | 153
4 | Cc1cc(Br)c([N+](=O)[O-])cc1[N+](=O)[O-] | 76.1 | 103 | 108 | 103 | 103 | 91.4 | 100 | 102% | 19.7% | 116 | 101 | 114 | 110 | 106% | 88.5 | 97.9 | 59.4% | 60.5 | – | 103
5 | OCCN=Cc1c[nH]c2ccccc12 | 105 | 102 | 75 | 101 | 103 | 90.5 | 103 | 90.9% | 95.2% | 111 | 93.3 | 75.7 | – | 94.3% | 80.4 | 107 | 101% | 114 | – | 93.8
6 | CC[C@@H](C)C(=O)O[C@H]1[C@H](O)[C@H]2[C@@H](CN3C[C@@H](C)CC[C@H]3[C@@]2(C)O)[C@@H]2C[C@]34O[C@]5(O)[C@@H](OC(=O)[C@@](C)(O)CC)CC[C@@]3(C)[C@@H]5[C@@H](OC(C)=O)[C@@H](OC(C)=O)[C@H]4[C@@]21O | 109 | 112 | 79.8 | 100 | 91.8 | 75.8 | 86.6 | 96.1% | 92.8% | 105 | 97.1 | 82.1 | 106 | 101% | 100 | 102 | 92.4% | 99.9 | – | 93.7
7 | O=C1CN2CCC1CC2 | 97 | 99.5 | 102 | 104 | 101 | 104 | 103 | 104% | 104% | 119 | 106 | 84.6 | 106 | – | 103 | 72.2 | 94% | – | – | 109
8 | O=C=Nc1ccc(Br)cc1 | 96.5 | 118 | 99.1 | 111 | 110 | 78.8 | 81 | 97.4% | 106% | 110 | 111 | 102 | 109 | 114% | 104 | 94.2 | 96.4% | 103 | – | 102
9 | COc1ccc2c(c1)C1(C)CCN(C)CC(C1)C2O (centres undefined) | 97.6 | 98.5 | 84.2 | 103 | 99.3 | 88.6 | 99.5 | 108% | 98.4% | 108 | 99.3 | 86.9 | – | 104% | 119 | 99.5 | 89.1% | 94.3 | – | –
10 | Cc1cc[c-]cc1.Fc1c[c-]c(-c2ccccn2)c(F)c1.N#CCC[PH+](CCC#N)c1ccccc1.[Pt+2] | 22.1 | 37.2 | 49.9 | 62.3 | 56.9 | 29.4 | 68.6 | 9.83% (active) | -2.55% (active) | 42.7 | 23.9 | 24.7 | 106 | 6.91% (active) | 14.8 | 52.3 | 2.54% (active) | 10 | – | 56.8
11 | N#Cc1ccc(Cl)cc1 | 110 | 84.4 | 101 | 108 | 105 | 129 | 106 | 104% | 106% | 117 | 107 | 94.6 | 60.3 | 102% | 111 | 134 | 83.9% | 99.5 | – | 117
12 | C[N+]1(CC#CC[N+]2(C)CCCC2)CCCC1 | 103 | 101 | 88.4 | 104 | 107 | 92.7 | 101 | 99.9% | 93.6% | 111 | 102 | 94.4 | 96.3 | 108% | 97.1 | 84.6 | 94.1% | 107 | – | 97.5
13 | O=[N+]([O-])c1ccc(P(=O)(O)O)cc1 | 103 | 100 | 80.2 | 108 | 96.2 | 91.3 | 109 | 105% | 93.2% | 109 | 101 | 81.5 | – | 98.8% | 95.7 | 125 | 105% | 97.1 | 103 | –
14 | CCCn1cc2c3c(cccc31)[C@H]1C[C@@H](C)CN(C)[C@@H]1C2 | 84.1 | 45 | 58.2 | 91.2 | 86.7 | 72.3 | 113 | 93.2% | 88.5% | 97.7 | 81.6 | 36.1 | – | 94.6% | 83.8 | 71.3 | – | 86.9 | – | 94.9
15 | CC(=O)C(N)Cc1ccccc1 (centres undefined) | 103 | 103 | 86.7 | 99.3 | 84.2 | 83.6 | 107 | 92.6% | 95.1% | 114 | 95.7 | 96.3 | – | 99.7% | 96.2 | – | – | 84.4 | – | 100
16 | Nc1ccc(S(=O)(=O)F)cc1 | 107 | 103 | 99.5 | 105 | 105 | 105 | 106 | 105% | 99.4% | 114 | 105 | 86.3 | 92.7 | 109% | 101 | 94.8 | 91.9% | – | – | 112
